The whole screen tested about 1,300 compounds, of which about 750 (58%) were called active. Some of the results follow. A number with no mark means an inactive call.

The target of this assay is Sulfhydryl oxidase 1 (Homo sapiens) (UniProt O00391). In words: QSOX1 enzyme inhibitors, primary screen, biochemical, ROS-Glo H2O2 luminescence, HTS (AID 1347418). The note with it: recombinant QSOX1, ROS-Glo H2O2 luminescence; at 12.5 µM; stronger effect = higher value; active = any value above zero.
Sulfhydryl oxidase 1 (Homo sapiens), sequence (O00391 whole entry, looked up): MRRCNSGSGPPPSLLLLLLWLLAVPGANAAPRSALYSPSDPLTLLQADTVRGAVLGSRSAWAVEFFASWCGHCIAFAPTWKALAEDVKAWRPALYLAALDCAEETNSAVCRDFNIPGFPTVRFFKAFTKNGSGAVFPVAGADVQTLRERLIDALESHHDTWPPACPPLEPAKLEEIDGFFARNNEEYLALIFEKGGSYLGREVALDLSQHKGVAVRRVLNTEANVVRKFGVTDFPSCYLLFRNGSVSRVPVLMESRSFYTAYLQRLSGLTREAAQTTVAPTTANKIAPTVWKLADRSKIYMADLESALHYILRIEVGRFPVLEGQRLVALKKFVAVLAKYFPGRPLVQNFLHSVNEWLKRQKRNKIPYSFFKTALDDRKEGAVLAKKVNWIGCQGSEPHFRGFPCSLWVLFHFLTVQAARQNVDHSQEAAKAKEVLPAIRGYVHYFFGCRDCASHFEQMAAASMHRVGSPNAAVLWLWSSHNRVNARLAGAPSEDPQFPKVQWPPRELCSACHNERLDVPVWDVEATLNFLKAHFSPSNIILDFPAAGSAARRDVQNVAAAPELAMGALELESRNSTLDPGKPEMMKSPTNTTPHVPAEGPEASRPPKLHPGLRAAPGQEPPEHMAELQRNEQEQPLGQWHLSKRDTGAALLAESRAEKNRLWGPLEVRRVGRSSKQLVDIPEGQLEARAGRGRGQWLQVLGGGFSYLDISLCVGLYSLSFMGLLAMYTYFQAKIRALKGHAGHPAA
In the case of `O=C(O)/C=C/c1ccc(O)c(O)c1`, the inhibition (commonly the drop in the measured response relative to a control, in per cent) is 9.6% (active).
In the case of `COc1ccc(NC=O)c(C(=O)CCNC(C)=O)c1` it was -0.8%.
To `NC1=NCC2c3ccccc3Cc3ccccc3N12` (centres undefined) belongs 1.4% (active); to `COc1ccc(CCN(C)CCCC(C#N)(c2cc(OC)c(OC)c(OC)c2)C(C)C)cc1OC` (centres undefined), 4% (active).
`CCn1c(=O)[nH]c2cc(Cl)c(Cl)cc21`: the inhibition was -5.4%.
To `CC(N)=O` belongs 4.6% (active).
To `OC[C@H]1O[C@@H](n2cnc3c(NC4CCCC4)ncnc32)C(O)[C@H]1O` (some centres undefined) belongs 0.7% (active); to `COCCOC(=O)C1=C(C)NC(C)=C(C(=O)OC/C=C/c2ccccc2)C1c1cccc([N+](=O)[O-])c1` (centres undefined), 5.1% (active).
In the case of `C#CCCN` it was 0.1% (active); in that of `CCN(CC)CC(=O)Nc1c(C)cccc1C`, -1.3%; in that of `NCCCCCCCCCCN`, 0%.
Consider `C[C@]12C=CC(=O)C=C1CC[C@H]1[C@@H]3C[C@@H](O)[C@](O)(C(=O)CO)[C@@]3(C)C[C@H](O)[C@@]12F`, for which the inhibition is -107%.
To `CCCCCCCCCCCCCCCCCCOC[C@H](COP(=O)([O-])OCC[N+](C)(C)C)OC` belongs 3.3% (active); to `CC1CC2C3CCC4=CC(=O)C=C[C@]4(C)[C@@]3(F)[C@@H](O)C[C@]2(C)[C@@]1(O)C(=O)CO` (some centres undefined), 2.3% (active); to `C=C1N=C(N=NC2=C(S(=O)(=O)[O-])[C+]=C(S(=O)(=O)[O-])[C+]=C2)[C+](COP(=O)([O-])O)C(C=O)=C1O`, -3.7%.
In the case of `CC1=C(/C=C/C(C)=C/C=C/C(C)=C/C(=O)O)C(C)(C)CCC1` it was 2.4% (active); in that of `O=C(O)CN(CCOCCOCCN(CC(=O)O)CC(=O)O)CC(=O)O`, -5.4%; in that of `CC(=O)SC1CC2=CC(=O)CC[C@]2(C)C2CC[C@@]3(C)C(CC[C@@]34CCC(=O)O4)C12` (some centres undefined), -4.3%.
In the case of `CCCCC[C@H](CC(=O)NO)C(=O)N[C@H](C(=O)N1CCC[C@H]1CO)C(C)C` it was -6.2%; in that of `COc1ccc(/C=C2\COc3ccc(C)cc3C2=O)cc1O`, -1.7%.
In the case of `COc1ccccc1OCCNCC(O)COc1cccc2[nH]c3ccccc3c12` (centres undefined), the inhibition was 1.9% (active).
Turning to `CNCCC=C1c2ccccc2CCc2ccccc21`, the inhibition was 2.3% (active).
In the case of `CCN(Cc1ccncc1)C(=O)C(CO)c1ccccc1` (centres undefined) it was -4.5%; in that of `CN(C)CCCc1cc(C(=O)Nc2ccc(-c3ccncc3)cc2)ccc1O`, 2.5% (active).
For the molecule `CCCC(C(=O)OCCN(CC)CC)(c1ccccc1)c1ccccc1`, the inhibition was -0.5%.
Take `CCc1ccc(/C=C2/SC(=S)NC2=O)cc1`: the inhibition was -3%.
To `O=C(O)/C(=C/c1c(C(=O)O)[nH]c2cc(Cl)cc(Cl)c12)c1ccccc1` belongs 3.9% (active).
In the case of `CCNC(=O)[C@H]1O[C@@H](n2cnc3c(N)nc(NCCc4ccc(CCC(=O)O)cc4)nc32)C(O)[C@H]1O` (some centres undefined) it was 1.5% (active); in that of `CC(C)C[C@H]1C(=O)N2CCC[C@H]2[C@]2(O)O[C@](NC(=O)[C@@H]3C=C4c5cccc6[nH]c(Br)c(c56)C[C@H]4N(C)C3)(C(C)C)C(=O)N12`, 4% (active); in that of `Cn1c(=O)c2c(nc(/C=C/c3cccc(Cl)c3)n2C)n(C)c1=O`, 11.3% (active).
In the case of `O=c1[nH]c2cc(Cl)ccc2c(O)c1-c1ccc(Oc2ccccc2)cc1`, the inhibition is -2.9%.
To `COc1nc(C)nc(Cl)c1NC1=NCCN1` belongs -8.3%; to `O=c1c(O)c(-c2ccc(O)c(O)c2)oc2cc(O)cc(O)c12`, 33.1% (active); to `O=C(O)CNC(=O)C(CS)Cc1ccccc1` (centres undefined), -1.4%.
Consider `O=C(Nc1ccncc1)c1cc([N+](=O)[O-])ccc1Cl`, for which the inhibition is -4.2%.
On to `Nc1cc(=O)[nH]c(N)n1`, for which the inhibition was 2% (active).
As to `O=C(O)c1cccnc1C(=O)O`, the inhibition is -3%.
With `Cn1cnc2c1c(=O)[nH]c(=O)n2C`, the inhibition was 3.2% (active).
For `NC/C=C\C(=O)O`, the inhibition is -0.4%.
In the case of `Cc1ccc(=O)n(-c2ccccc2)c1` it was 0.9% (active).
To `CN1CCN(CCCN2c3ccccc3Sc3ccc(Cl)cc32)CC1` belongs 46.5% (active).
To `CN(C)CCCN1c2ccccc2Sc2ccc(C(F)(F)F)cc21` belongs 24.1% (active).
`NCC(O)c1ccc(O)c(O)c1` (centres undefined): the inhibition is 7.1% (active).
In the case of `CN(C)[C@@H]1C(=O)C(C(N)=O)=C(O)[C@@]2(O)C(=O)C3=C(O)c4c(O)ccc(Cl)c4[C@@H](O)[C@H]3C[C@@H]12` it was 9.5% (active); in that of `Cn1ccc2cc3c(cc21)CCN3C(=O)Nc1cccnc1`, -2.2%.
Consider `CN=C(NC#N)NCCSCc1nc[nH]c1C`, for which the inhibition is 3.1% (active).
In the case of `CC1=C(C(=O)O)N2C(=O)[C@@H](NC(=O)C(N)C3=CCC=CC3)[C@H]2SC1` (some centres undefined) it was -1.3%.
In the case of `C=C[C@H]1CN2CC[C@@H]1C[C@H]2[C@@H](O)c1ccnc2ccc(OC)cc12` it was -3%; in that of `CNC(=O)c1cc2c(cn1)[nH]c1ccccc12`, -3.2%; in that of `CN1C2CCC1CC(OC(=O)C(O)c1ccccc1)C2` (centres undefined), -5.9%.
To `NCCCCC(=O)O` belongs -2.5%; to `C[C@]12C=CC(=O)C=C1CC[C@@H]1C2=CC[C@]2(C)[C@@H](C(=O)CN3CCN(c4cc(N5CCCC5)nc(N5CCCC5)n4)CC3)CC[C@@H]12`, -5.3%.
On to `NC[C@@H]1O[C@H](c2ccccc2)Cc2c1ccc(O)c2O`, for which the inhibition is 11% (active).
In the case of `CCCCCCCC/C=C\CCCCCCCC(=O)NCCO` it was 6.9% (active); in that of `Ic1ccc(N2CCN(Cc3c[nH]c4ncccc34)CC2)cc1`, 15.6% (active).
With `Clc1ccc(N2CCN(Cc3cc4ccccn4n3)CC2)cc1`, the inhibition was 21.7% (active).
In the case of `O=c1c(-c2ccc(O)cc2)coc2cc(O)ccc12` it was 7.6% (active).
In the case of `N[C@@H](Cc1ccc(O)c(O)c1)C(=O)O` it was 9.8% (active); in that of `O=C(O)CC1CCCc2ccccc2C1O` (centres undefined), -2.6%; in that of `CCCCCCCCCC[Si](C)(C)CCC(=O)NC(Cc1ccc(C)cc1)c1ccccc1` (centres undefined), 0.6% (active).
`CC[C@H]1CN2CCc3cc(OC)c(OC)cc3[C@@H]2C[C@@H]1C[C@H]1NCCc2cc(OC)c(OC)cc21`: the inhibition was 1.7% (active).
In the case of `CC(C)Cc1ccc(C(C)C(=O)O)cc1` (centres undefined) it was 5.8% (active); in that of `O=c1onc2n1-c1cc(Br)ccc1OC2`, -0.8%.
To `Cn1cc(C(=O)OCC2CCN(CCNS(C)(=O)=O)CC2)c2ccccc21` belongs -2.2%; to `CC(=O)OCC1=C(C(=O)O)N2C(=O)[C@@H](NC(=O)Cc3cccs3)[C@H]2SC1`, 1% (active); to `CN(C)CC[C@@H](c1ccc(Br)cc1)c1ccccn1`, 7.7% (active).
In the case of `NC[C@@H]1O[C@H](C23CC4CC(CC(C4)C2)C3)Cc2c1ccc(O)c2O` it was 17.8% (active).
Take `COCCCC/C(=N\OCCN)c1ccc(C(F)(F)F)cc1`: the inhibition is -2%.
`O=C(O)C1CCCN(CCC=C(c2ccccc2)c2ccccc2)C1` (centres undefined): the inhibition is -3.9%.
To `C[C@H](NC(=O)/C(C#N)=C/c1ccc(O)c(O)c1)c1ccccc1` belongs 24.4% (active); to `CCCc1c(OCCCOc2ccc(OCC(=O)O)cc2)ccc(C(C)=O)c1O`, 4.1% (active).
To `CNCCc1cnc(CCC(c2ccccc2)c2ccccc2)[nH]1` belongs -2.3%; to `COc1cc(CNC(=O)CCCCCCC(C)C)ccc1O`, 7.6% (active); to `CN1CCN(c2nc3cc(C(F)(F)F)ccc3n3cccc23)CC1`, 6.5% (active).
In the case of `CN1C2CC(OC(=O)[C@H](CO)c3ccccc3)CC1C1OC12` (some centres undefined) it was -3.1%.
Take `COc1cc2c(c(OC)c1OC)-c1ccc(OC)c(=O)cc1[C@@H](NC(C)=O)CC2`: the inhibition was 1.3% (active).
To `c1ccc2c(c1)CCC[C@H]2Nc1nc2ccccc2[nH]1` belongs 12.1% (active); to `O=[N+]([O-])c1ccc(CSc2ncnc3c2ncn3[C@@H]2O[C@H](CO)[C@H](O)C2O)cc1` (some centres undefined), -2.9%; to `CC(C)NCC(O)c1ccc(NS(C)(=O)=O)cc1` (centres undefined), -5.9%.
On to `O=C1Cc2c([nH]c3ccc(Br)cc23)-c2ccccc2N1`, for which the inhibition is -0.3%.
In the case of `OC[C@H]1O[C@H](n2cnc3c(N[C@H]4CCC[C@@H]4O)ncnc32)[C@H](O)[C@@H]1O` it was -1.9%; in that of `CC(C)(C)NCC(O)c1ccc(O)c(CO)c1` (centres undefined), 5.3% (active); in that of `N#C/C(=C\c1ccc(O)c(O)c1)C(=O)NCCCNC(=O)/C(C#N)=C/c1ccc(O)c(O)c1`, 25% (active).
In the case of `NCCS(=O)O` it was -0.7%.
With `NC(=O)C(=O)O`, the inhibition was -8.6%.
To `CC[N+](CC)(CC)CC` belongs 0.9% (active).
With `FC(F)(F)c1ccccc1-n1ccnc1`, the inhibition was 4% (active).
In the case of `CCOC(=O)C1=C(C)NC(C)=C(C(=O)OC)C1c1cccc(Cl)c1Cl` (centres undefined) it was 3% (active).
In the case of `Cn1c(=O)c2[nH]c(-c3ccccc3)nc2n(C)c1=O` it was -2.7%; in that of `N[C@H](C(=O)O)[C@H](O)C(=O)O`, 0.9% (active).
In the case of `CC(/C=C/c1cccc(Oc2ccc(F)cc2)c1)N(O)C(N)=O` (centres undefined) it was 2.4% (active).
Consider `O=C(CCNNC(=O)c1ccncc1)NCc1ccccc1`, for which the inhibition is 3.1% (active).
Regarding `O=C1CCC(c2ccc(-n3ccnc3)cc2)=NN1`, the inhibition was 6.6% (active).
As to `Fc1ccc(C(c2ccc(F)cc2)N2CCN(C/C=C/c3ccccc3)CC2)cc1`, the inhibition was 0.4% (active).
On to `CCSC(=N)N`, for which the inhibition was 0.7% (active).
As for `COc1ccccc1N1CCN(CC(O)COc2cccc3ccccc23)CC1` (centres undefined), the inhibition is 8.9% (active).
In the case of `CCN(CC)c1ncnc2c1ncn2[C@@H]1O[C@H](COP(=O)(O)OP(=O)(O)C(Br)(Br)P(=O)(O)O)[C@@H](O)[C@H]1O` it was -1%.
To `N#C/C(=C\c1ccc(O)c(O)c1)C(=O)NCCc1ccccc1` belongs 28.3% (active).
With `C=C[C@H]1CN2CC[C@@H]1C[C@@H]2[C@H](O)c1ccnc2ccc(OC)cc12`, the inhibition was -1.1%.

For the origin of these results see PubChem BioAssay AID1347418 (Sanford-Burnham Center for Chemical Genomics, 2020).
